Reference: ChEMBL document CHEMBL1961873, “Compounds: GSK PKIS; Assays: Nanosyn kinase panel” (2012)

Molecular target: Mast/stem cell growth factor receptor Kit (Homo sapiens) (UniProt P10721)
Conditions: at 1 µM

Chain of Mast/stem cell growth factor receptor Kit (Homo sapiens) (P10721 whole entry): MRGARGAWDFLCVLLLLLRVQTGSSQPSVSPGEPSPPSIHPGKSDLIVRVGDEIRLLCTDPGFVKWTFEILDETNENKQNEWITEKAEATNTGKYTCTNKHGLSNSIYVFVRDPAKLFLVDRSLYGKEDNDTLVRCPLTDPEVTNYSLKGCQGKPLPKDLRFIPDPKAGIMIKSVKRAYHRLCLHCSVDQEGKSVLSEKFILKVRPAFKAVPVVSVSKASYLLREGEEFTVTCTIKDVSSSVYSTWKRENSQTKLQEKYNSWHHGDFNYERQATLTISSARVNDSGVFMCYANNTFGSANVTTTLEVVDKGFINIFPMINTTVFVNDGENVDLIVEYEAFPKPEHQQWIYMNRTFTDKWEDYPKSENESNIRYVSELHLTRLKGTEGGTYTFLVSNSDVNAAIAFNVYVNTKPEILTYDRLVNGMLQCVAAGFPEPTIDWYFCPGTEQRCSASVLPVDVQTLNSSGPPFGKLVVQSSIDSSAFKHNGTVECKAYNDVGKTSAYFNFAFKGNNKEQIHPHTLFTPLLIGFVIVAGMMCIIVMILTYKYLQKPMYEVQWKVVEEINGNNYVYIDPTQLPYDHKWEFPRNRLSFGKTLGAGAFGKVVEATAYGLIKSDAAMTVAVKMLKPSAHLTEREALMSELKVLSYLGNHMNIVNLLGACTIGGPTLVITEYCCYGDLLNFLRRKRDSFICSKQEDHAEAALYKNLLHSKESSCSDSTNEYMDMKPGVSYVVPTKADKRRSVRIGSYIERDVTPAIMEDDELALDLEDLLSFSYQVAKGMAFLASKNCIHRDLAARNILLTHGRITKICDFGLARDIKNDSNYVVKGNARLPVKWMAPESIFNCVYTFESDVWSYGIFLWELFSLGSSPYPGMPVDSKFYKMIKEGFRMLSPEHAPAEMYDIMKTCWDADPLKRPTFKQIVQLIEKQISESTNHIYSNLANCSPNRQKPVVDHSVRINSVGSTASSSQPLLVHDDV

Row | Structure (SMILES) | inhibition [%]
1 | CN1CCC(C(=O)Nc2n[nH]c3nnc(-c4ccccc4)cc23)CC1 | 8.5
2 | COc1cc2ncn(-c3cc(OCc4ccccc4C(F)(F)F)c(C(N)=O)s3)c2cc1OC | 20.5
3 | CCn1c(-c2nonc2N)nc2ccncc21 | -2.36
4 | COc1cc2ncn(-c3cc(OCc4ccccc4Cl)c(C(N)=O)s3)c2cc1OC | 15.6
5 | CC1=C(C(=O)Nc2ccc3[nH]ncc3c2)C(c2ccc(Cl)c(Cl)c2)CC(=O)N1 (stereo not drawn) | 2.48
6 | CS(=O)(=O)CCN(CC#N)Cc1ccc(-c2ccc3ncnc(Nc4ccc(OCc5cccc(F)c5)c(Cl)c4)c3c2)o1 | 0.7
7 | Nc1ncnc2occ(-c3ccc(NC(=O)Nc4cccc(C(F)(F)F)c4)cc3)c12 | 97.3
8 | NC(=O)c1ccc(-c2nc(-c3ccccn3)c(-c3ccc4c(c3)OCO4)[nH]2)cc1 | 4.68
9 | O=C1NC(=O)C(N2CCc3ccccc32)=C1c1ccc(Cl)cc1 | 12
10 | O=C1NC(=O)C(c2ccc(Cl)cc2)=C1Nc1ccc(Cl)c(C(=O)O)c1 | -0.38
11 | NC(=O)c1cccc(Nc2nccc(Nc3cccc4[nH]ncc34)n2)c1 | 91.1
12 | CNC(=O)c1cncc(/C=C/c2c(Cl)cccc2Cl)c1 | 33.4
13 | COc1ccc(-c2coc3ncnc(N)c23)cc1 | 21.7
14 | Cc1nn(C)c2cc(N(C)c3ccnc(Nc4cccc(S(N)(=O)=O)c4)n3)ccc12 | 88
15 | O=C1NC(=O)C(c2cccc(Cl)c2)=C1Nc1ccc(O)c(Cl)c1 | -2.75
16 | O=C1Nc2ccc(C(=O)c3ccco3)cc2C1=Cc1cc(Cl)c(O)c(Cl)c1 | 63.5
17 | NS(=O)(=O)c1ccc(N/N=C2\C(=O)Nc3ccc(C(=O)NCCc4c[nH]cn4)cc32)cc1 | 7.76

Row | Structure (SMILES) | inhibition [%]
18 | Nc1nc(-c2ccc3c(c2)C(=Cc2cc(Br)c(O)c(Br)c2)C(=O)N3)cs1 | 3.41
19 | O=C(Nc1n[nH]c2nc(-c3ccco3)c(Br)cc12)C1CC1 | 4.71
20 | Cn1cc(C=C2C(=O)Nc3cccnc32)c2ccccc21 | 52.7
21 | CC1=C(C(=O)Nc2ccc3[nH]ncc3c2)C(c2ccc(F)cc2)NC(=O)N1 (stereo not drawn) | 3.87
22 | CCn1c(-c2nonc2N)nc2c(N3CCCC3)nccc21 | 1.81
23 | COc1cc2c(cc1Nc1nc(N3CCc4ccccc43)c3cc[nH]c3n1)N(C(=O)CN(C)C)CC2 | 5.18
24 | Cc1cccc(-c2n[nH]cc2-c2ccc3ncccc3n2)n1 | 2.16
25 | CCc1cccc(NC(=O)Nc2ccc(Oc3ccc4nc(NC(=O)OC)[nH]c4c3)cc2)c1 | 93
26 | COc1ccc(-c2nn3ncccc3c2-c2ccnc(Nc3ccc(Cl)c(C(F)(F)F)c3)n2)cc1 | 8.96
27 | Nc1ncnc2occ(-c3ccc(NC(=O)Nc4cc(C(F)(F)F)cc(C(F)(F)F)c4)cc3)c12 | 90.6
28 | CCn1c(-c2nonc2N)nc2cncc(C(=O)N3CC[C@H](N)C3)c21 | 6.77
29 | COC(=O)Nc1nc2cc(Oc3ccc(NC(=O)Nc4cccc(C(=O)O)c4)cc3)ccc2[nH]1 | 18.8
30 | [O-][S+]1CCN(Cc2ccc(-c3ccc4ncnc(Nc5ccc(OCc6ccccc6)c(F)c5)c4c3)o2)CC1 | 3.42
31 | COc1cc(C=NNc2ncnc3c2cnn3-c2ccccc2)ccc1O | 67
32 | NCc1ccc(-c2nc(-c3ccc(Cl)c(O)c3)c(-c3ccncc3)[nH]2)cc1 | 2.11
33 | Cc1nnc(-c2ccc(C)c(-c3ccc(C(=O)Nc4cccc(C#N)c4)cc3)c2)o1 | 6.9
34 | CCn1c(-c2nonc2N)nc2c(C#CC(C)(C)O)nc(OC[C@@H](N)c3ccccc3)cc21 | 2.86

Test system: Mast/stem cell growth factor receptor Kit (Homo sapiens), P10721 [D816V]
Sequence (P10721 whole entry D816V): as the sequence (P10721 whole entry) above, with D816V counted along it
Conditions: at 0.1 µM

Row | Structure (SMILES) | inhibition [%]
35 | CN1CCC(C(=O)Nc2n[nH]c3nnc(-c4ccccc4)cc23)CC1 | 7.35
36 | COc1cc2ncn(-c3cc(OCc4ccccc4C(F)(F)F)c(C(N)=O)s3)c2cc1OC | 5.23
37 | CCn1c(-c2nonc2N)nc2ccncc21 | -0.01
38 | COc1cc2ncn(-c3cc(OCc4ccccc4Cl)c(C(N)=O)s3)c2cc1OC | 0.27
39 | CC1=C(C(=O)Nc2ccc3[nH]ncc3c2)C(c2ccc(Cl)c(Cl)c2)CC(=O)N1 (stereo not drawn) | -0.94
40 | CS(=O)(=O)CCN(CC#N)Cc1ccc(-c2ccc3ncnc(Nc4ccc(OCc5cccc(F)c5)c(Cl)c4)c3c2)o1 | 3.19
41 | Nc1ncnc2occ(-c3ccc(NC(=O)Nc4cccc(C(F)(F)F)c4)cc3)c12 | 3.24
42 | NC(=O)c1ccc(-c2nc(-c3ccccn3)c(-c3ccc4c(c3)OCO4)[nH]2)cc1 | 7.73
43 | O=C1NC(=O)C(N2CCc3ccccc32)=C1c1ccc(Cl)cc1 | 2.68
44 | O=C1NC(=O)C(c2ccc(Cl)cc2)=C1Nc1ccc(Cl)c(C(=O)O)c1 | -3.8
45 | NC(=O)c1cccc(Nc2nccc(Nc3cccc4[nH]ncc34)n2)c1 | -2.32
46 | CNC(=O)c1cncc(/C=C/c2c(Cl)cccc2Cl)c1 | 2.74
47 | COc1ccc(-c2coc3ncnc(N)c23)cc1 | 5.53
48 | Cc1nn(C)c2cc(N(C)c3ccnc(Nc4cccc(S(N)(=O)=O)c4)n3)ccc12 | 2.13
49 | O=C1NC(=O)C(c2cccc(Cl)c2)=C1Nc1ccc(O)c(Cl)c1 | 0.75
50 | O=C1Nc2ccc(C(=O)c3ccco3)cc2C1=Cc1cc(Cl)c(O)c(Cl)c1 | 1.83
51 | NS(=O)(=O)c1ccc(N/N=C2\C(=O)Nc3ccc(C(=O)NCCc4c[nH]cn4)cc32)cc1 | 3.86

Row | Structure (SMILES) | inhibition [%]
52 | Nc1nc(-c2ccc3c(c2)C(=Cc2cc(Br)c(O)c(Br)c2)C(=O)N3)cs1 | 0.19
53 | O=C(Nc1n[nH]c2nc(-c3ccco3)c(Br)cc12)C1CC1 | 4
54 | Cn1cc(C=C2C(=O)Nc3cccnc32)c2ccccc21 | 2.87
55 | CC1=C(C(=O)Nc2ccc3[nH]ncc3c2)C(c2ccc(F)cc2)NC(=O)N1 (stereo not drawn) | 0.52
56 | CCn1c(-c2nonc2N)nc2c(N3CCCC3)nccc21 | -1.12
57 | COc1cc2c(cc1Nc1nc(N3CCc4ccccc43)c3cc[nH]c3n1)N(C(=O)CN(C)C)CC2 | 3.89
58 | Cc1cccc(-c2n[nH]cc2-c2ccc3ncccc3n2)n1 | 3.77
59 | CCc1cccc(NC(=O)Nc2ccc(Oc3ccc4nc(NC(=O)OC)[nH]c4c3)cc2)c1 | 0.55
60 | COc1ccc(-c2nn3ncccc3c2-c2ccnc(Nc3ccc(Cl)c(C(F)(F)F)c3)n2)cc1 | 0.87
61 | Nc1ncnc2occ(-c3ccc(NC(=O)Nc4cc(C(F)(F)F)cc(C(F)(F)F)c4)cc3)c12 | -2.07
62 | CCn1c(-c2nonc2N)nc2cncc(C(=O)N3CC[C@H](N)C3)c21 | 5.29
63 | COC(=O)Nc1nc2cc(Oc3ccc(NC(=O)Nc4cccc(C(=O)O)c4)cc3)ccc2[nH]1 | 1.22
64 | [O-][S+]1CCN(Cc2ccc(-c3ccc4ncnc(Nc5ccc(OCc6ccccc6)c(F)c5)c4c3)o2)CC1 | 2.25
65 | COc1cc(C=NNc2ncnc3c2cnn3-c2ccccc2)ccc1O | 2.68
66 | NCc1ccc(-c2nc(-c3ccc(Cl)c(O)c3)c(-c3ccncc3)[nH]2)cc1 | 1.93
67 | Cc1nnc(-c2ccc(C)c(-c3ccc(C(=O)Nc4cccc(C#N)c4)cc3)c2)o1 | 2.18
68 | CCn1c(-c2nonc2N)nc2c(C#CC(C)(C)O)nc(OC[C@@H](N)c3ccccc3)cc21 | -1.77
